Experimental findings from PubChem BioAssay (Tox21) are described below.

Test [1] in a line: Nuclear factor erythroid 2-related factor 2/antioxidant responsive element (Nrf2/ARE) small molecule agonists: qHTS cell viability counter screen in human keratinocytes (AID 1919968; active = well fitted curve in the direction sought with a large enough effect in the repeat runs; an effect the other way counts as inactive or inconclusive; also: nearly all actives have a fitted effect of over 55% in size). Summed up:
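Seed 1,500 KeratinoSens cells per well, then incubate 5 h at 37 C/5% CO2. Add compounds in DMSO and incubate 23 h. Add CellTiter-Fluor, wait 1 h and read fluorescence.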
For orientation: In qHTS, concentration-response curves come from the screen itself.

Test [2] is described as follows: Nuclear factor erythroid 2-related factor 2/antioxidant responsive element (Nrf2/ARE) small molecule agonists: luciferase reporter gene qHTS assay in human keratinocytes (AID 1919969; also: nearly all actives have a fitted effect of over 35% in size). (Reporter assays use an easily measured gene product as a stand-in for the process of interest.)
For test [3], the target named is Gonadotropin-releasing hormone receptor (Homo sapiens) (UniProt P30968). As to the kind of experiment: Human gonadotropin-releasing hormone receptor (GnRHR) small molecule agonists, calcium flux assay in GnRHR-HEK293 cells (AID 1920063). Also: nearly all actives have a fitted effect of over 35% in size. Summed up:
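Cells: HEK293 stably expressing human GnRHR. Steps: overnight (18 h) culture, 1 h calcium dye loading at 37 C, compound addition, kinetic fluorescence read at 480/540 nm. Each compound tested at 15 concentrations in triplicate.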

In test [4] the target is KiSS-1 receptor (Homo sapiens) (UniProt Q969F8). As to the kind of experiment: Human kisspeptin (KISS1R) small molecule agonists, calcium flux assay in KISS1R-HEK293 cells (AID 1920064; active = well fitted curve in the direction sought with a large enough effect in the repeat runs; an effect the other way counts as inactive or inconclusive). Summed up: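 Cells plated and incubated 18 h; dye added, 1 h at 37 C; compounds in DMSO pinned in; signal read at 480/540 nm every second for 3 min. Each compound tested at 15 concentrations in triplicate.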

A short description of test [5]: G protein-coupled receptor (GPCR) small molecule agonists, calcium flux assay: HEK293 wild type cell line counter screen (AID 1920065). The procedure, abridged:
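Counter-screen of the Tox21 10K library for non-specific calcium release: dye-loaded cells received compounds in DMSO and were monitored by kinetic fluorescence (480/540 nm, 3 min). Fifteen concentrations, run in triplicate.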
In general terms: Calcium assays in cells follow changes in intracellular calcium, usually with a dye or a luminescent sensor.

A short description of test [6]: p53 small molecule agonists, cell-based qHTS assay with human liver microsomes (AID 1963577).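 Also: p53 response element beta-lactamase reporter cells with liver microsomes plus NADPH.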 Summed up:
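Reporter activation was measured by LiveBLAzer fluorescence intensity in p53RE-bla cells, which had been exposed to compounds for 16 h at 37 C alongside 0.5 mg/mL human liver microsomes and 0.5 mg/mL NADPH (final concentrations).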

A short description of test [7]: p53 small molecule agonists, cell-based qHTS assay with rat liver microsomes (AID 1963578). The procedure, abridged:
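Compound in DMSO added to p53RE-bla cells 5 h post-plating; rat microsomes/NADPH 0.5 mg/mL final; 16 h, 37 C; LiveBLAzer 2 h RT.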

Test [8] can be described thus: p53 small molecule agonists, cell-based qHTS assay with human liver microsomes: qHTS cell viability counter screen (AID 1963579). Also: nearly all actives have a fitted effect of over 45% in size. The procedure, abridged:
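HLM-supplemented (0.5 mg/mL final) and NADPH-supplemented (0.5 mg/mL final) p53RE-bla cultures, 4,000 cells per well, were dosed with compounds in DMSO for 16 h at 37 C; luminescent ATP detection (CellTiter-Glo, 30 min, room temperature) quantified surviving cells.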

The nature of test [9]: p53 small molecule agonists, cell-based qHTS assay with rat liver microsomes: qHTS cell viability counter screen (AID 1963580). Also: nearly all actives have a fitted effect of over 45% in size. The procedure, abridged:
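Viability is assessed in parallel with the p53 reporter read: HCT-116 p53RE-bla cells receive compounds plus rat microsomes and NADPH (0.5 mg/mL final apiece), incubate 16 h at 37 C, and then CellTiter-Glo luminescence is recorded.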

Test [10] can be described thus: p53 small molecule agonists, cell-based qHTS assay: qHTS cell viability counter screen (AID 1963581). Also: nearly all actives have a fitted effect of over 45% in size. The procedure, abridged: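 Cells: HCT-116 with p53 response element-driven beta-lactamase. Treatment: 16 h, 37 C, compounds in DMSO. Read: CellTiter-Glo luminescence after 30 min RT.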
The nature of test [11]: p53 small molecule agonists, cell-based qHTS assay (AID 1963582; active = well fitted activation curve with a large enough effect in the signal ratio in the repeat runs, not every such curve was filed as active; the % refers to the signal ratio; also: potency is read from the fitted curve at half-maximal effect). The procedure, abridged:
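Quantitative HTS in p53RE-bla cells: after a 5 h settling period, compounds delivered in DMSO were left on cells for 16 h at 37 C, and reporter induction was measured as fluorescence following 2 h substrate loading.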

A short description of test [12]: cAMP Responsive Elements (CRE) small molecule agonists, cell-based qHTS assay (AID 1963590). The procedure, abridged: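 Agonist mode qHTS in CRE-bla HEK 293T cells: compounds dosed from DMSO for 3 h at 37 C/5% CO2, followed by LiveBLAzer B/G FRET substrate for 2 h at room temperature.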
Test [13] is described as follows: cAMP Responsive Elements (CRE) small molecule antagonists, cell-based qHTS assay (AID 1963591; active = well fitted inhibition curve with a large enough effect in the signal ratio in the repeat runs, not every such curve was filed as active; the % refers to the signal ratio). Summed up:
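Antagonist mode: test compounds are co-incubated with the adenylyl cyclase activator NKH477 (0.25 uM final) on CRE-bla HEK293T cells for 3 h at 37 °C, followed by LiveBLAzer substrate loading.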

Test [14] deals with Beta-2 adrenergic receptor (Homo sapiens) (UniProt P07550). As to the kind of experiment: Adrenergic beta2 receptor (ADRB2) small molecule antagonists, cell-based qHTS assay (AID 1963592). Also: series mostly up to about 92 µM; nearly all actives have a fitted effect of over 50% in size. The procedure, abridged:
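Cells (CHO, stable ADRB2 overexpression) incubated 18-20hr at 37C; compounds added from DMSO; agonist mix (1nM isoproterenol, 100uM IBMX, 25uM Ro-20-1724) added; 0.5hr RT; d2-cAMP and anti-cAMP-cryptate added; 1hr RT; 665/615 nm read.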

Test [15] deals with D(2) dopamine receptor (Homo sapiens) (UniProt P14416). The experiment in a line: Dopamine D2 receptor (DRD2) small molecule agonists, cell-based qHTS assay (AID 1963594). Also: nearly all actives have a fitted effect of over 35% in size. Summed up:
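HEK293 cells stably expressing human DRD2, pre-treated with PDE inhibitor Ro20-1724 (0.1 mM final) and compound 10 min at room temperature, then stimulated with NKH477 (200nM […]) for 30 min. cAMP read by HTRF (665/620 nm).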

Test [16] has the same target. The experiment in a line: Dopamine D2 receptor (DRD2) small molecule antagonists, cell-based qHTS assay (AID 1963595; active = well fitted inhibition curve with a large enough effect in the signal ratio in the repeat runs, with a control signal flat; the % refers to the signal ratio). The procedure, abridged: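 Antagonist mode in DRD2-HEK293 cells: after compound addition with 0.1 mM Ro20-1724, cells received quinpirole (12 nM) and NKH477 (200 nM) for 30 min at room temperature; HTRF cAMP read after 1 h detection.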
Test [17] has as its target Muscarinic acetylcholine receptor M1 (Homo sapiens) (UniProt P11229). The experiment in a line: Cholinergic receptor muscarinic 1 (CHRM1) small molecule antagonists, cell-based qHTS assay (AID 1963588). Also: nearly all actives have a fitted effect of over 40% in size. Summed up:
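CHRM1-CHO calcium-flux assay, antagonist mode. Cells were seeded 18 h, dye-loaded 1 h at 37 C and given compound for 5 min at RT, then acetylcholine was added at 50nM. FDSS fluorescence was read 3 min; 15 concentrations, three runs.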

The target is the same in test [18]. As to the kind of experiment: Cholinergic receptor muscarinic 1 (CHRM1) small molecule agonists, cell-based qHTS assay (AID 1963589). Also: nearly all actives have a fitted effect of over 35% in size. Summed up:
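Agonist-mode qHTS in CHO cells stably carrying human muscarinic M1. Intracellular calcium is tracked by fluorescence every second after compound transfer; each compound runs at 15 concentrations in three independent runs.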

The target of test [19] is Beta-2 adrenergic receptor (Homo sapiens) (UniProt P07550). The experiment in a line: Adrenergic beta2 receptor (ADRB2) small molecule agonists, cell-based qHTS assay (AID 1963593).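 Also: CHO cells stably overexpressing human ADRB2.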 Summed up: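 CHO cells stably over-expressing ADRB2 were plated overnight at 37C, then dosed with compounds plus a stimulation mix containing 100uM IBMX and 25uM Ro-20-1724 for 0.5hr at room temperature. cAMP was measured by HTRF competition, 1hr.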

Values without a mark were called inactive. Records with an inconclusive call do not appear. Calls of active or inactive are those of the source. Unless noted, calls follow the shape of the full dose curve.
% is scaled to controls: 0 for no effect and ±100 for the full control effect.

Chain of KiSS-1 receptor (Homo sapiens) (Q969F8 whole entry, looked up): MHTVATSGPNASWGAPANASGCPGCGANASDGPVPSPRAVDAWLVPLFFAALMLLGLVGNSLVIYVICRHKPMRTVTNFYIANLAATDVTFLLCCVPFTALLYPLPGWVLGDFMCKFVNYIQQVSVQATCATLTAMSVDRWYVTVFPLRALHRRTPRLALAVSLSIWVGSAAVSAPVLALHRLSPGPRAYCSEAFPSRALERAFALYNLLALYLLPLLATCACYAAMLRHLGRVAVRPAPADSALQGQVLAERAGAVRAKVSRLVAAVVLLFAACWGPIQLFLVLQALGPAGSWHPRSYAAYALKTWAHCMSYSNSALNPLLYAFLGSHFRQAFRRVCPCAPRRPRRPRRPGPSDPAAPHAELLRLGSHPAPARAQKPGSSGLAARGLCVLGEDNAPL
Chain of Beta-2 adrenergic receptor (Homo sapiens) (P07550 whole entry, looked up): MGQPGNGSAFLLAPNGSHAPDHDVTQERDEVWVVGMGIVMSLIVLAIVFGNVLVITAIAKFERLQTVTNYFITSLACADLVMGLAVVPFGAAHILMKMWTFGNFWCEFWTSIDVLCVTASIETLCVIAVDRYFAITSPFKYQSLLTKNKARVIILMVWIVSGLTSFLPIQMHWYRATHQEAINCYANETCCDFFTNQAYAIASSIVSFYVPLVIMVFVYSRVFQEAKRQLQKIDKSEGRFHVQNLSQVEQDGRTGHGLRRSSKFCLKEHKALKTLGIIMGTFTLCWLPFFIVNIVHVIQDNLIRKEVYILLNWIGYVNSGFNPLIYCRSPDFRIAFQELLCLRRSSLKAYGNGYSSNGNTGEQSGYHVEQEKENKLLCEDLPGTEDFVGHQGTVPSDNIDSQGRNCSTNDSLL
Chain of Gonadotropin-releasing hormone receptor (Homo sapiens) (P30968 whole entry, looked up): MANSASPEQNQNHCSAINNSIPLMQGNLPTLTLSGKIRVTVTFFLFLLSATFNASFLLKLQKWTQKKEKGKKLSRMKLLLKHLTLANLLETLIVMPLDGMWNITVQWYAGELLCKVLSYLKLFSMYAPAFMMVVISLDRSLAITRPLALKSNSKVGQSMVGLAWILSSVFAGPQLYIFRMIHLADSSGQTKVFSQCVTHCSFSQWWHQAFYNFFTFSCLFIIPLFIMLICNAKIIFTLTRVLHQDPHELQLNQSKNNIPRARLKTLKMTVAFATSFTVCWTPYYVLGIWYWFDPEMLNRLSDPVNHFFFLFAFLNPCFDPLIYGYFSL
Chain of D(2) dopamine receptor (Homo sapiens) (P14416 whole entry, looked up): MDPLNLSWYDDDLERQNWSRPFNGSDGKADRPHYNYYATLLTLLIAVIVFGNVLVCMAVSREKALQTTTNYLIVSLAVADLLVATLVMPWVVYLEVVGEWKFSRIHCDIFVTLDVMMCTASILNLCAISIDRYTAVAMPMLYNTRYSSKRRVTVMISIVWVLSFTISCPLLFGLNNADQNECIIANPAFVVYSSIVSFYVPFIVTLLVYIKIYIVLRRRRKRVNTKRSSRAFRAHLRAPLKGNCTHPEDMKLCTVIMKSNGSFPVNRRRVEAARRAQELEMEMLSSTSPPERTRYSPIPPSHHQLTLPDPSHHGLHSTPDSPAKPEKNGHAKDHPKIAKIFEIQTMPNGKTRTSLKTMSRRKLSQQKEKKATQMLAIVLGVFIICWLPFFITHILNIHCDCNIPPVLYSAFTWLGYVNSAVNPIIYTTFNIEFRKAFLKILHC
Chain of Muscarinic acetylcholine receptor M1 (Homo sapiens) (P11229 whole entry, looked up): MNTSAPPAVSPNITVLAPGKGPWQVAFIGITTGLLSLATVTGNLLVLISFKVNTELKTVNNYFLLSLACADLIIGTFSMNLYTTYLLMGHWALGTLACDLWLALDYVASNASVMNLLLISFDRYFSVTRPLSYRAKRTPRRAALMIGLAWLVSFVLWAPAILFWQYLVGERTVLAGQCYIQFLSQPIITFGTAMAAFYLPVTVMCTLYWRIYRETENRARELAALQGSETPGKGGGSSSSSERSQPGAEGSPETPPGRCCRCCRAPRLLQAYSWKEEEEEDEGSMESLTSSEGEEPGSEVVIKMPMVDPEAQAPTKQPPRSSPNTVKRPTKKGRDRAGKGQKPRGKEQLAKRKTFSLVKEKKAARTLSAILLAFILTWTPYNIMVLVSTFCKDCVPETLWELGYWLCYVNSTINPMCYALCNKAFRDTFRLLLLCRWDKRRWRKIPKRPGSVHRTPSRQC

As for `CC(C)(C(=O)c1cccnc1)c1cccnc1`, the Potency entry in [1], in [2], in test [3], in test [6], in [7] and in test [8] was “inactive” each time. The Potency result in [9], in test [10], in [11], in [12], in [13] and in test [14] was “inactive” each time. For the same compound, the Potency entry in test [15] and in test [16] was “inactive” throughout. In addition, the result in [4] and in test [5] was inactive.
Turning to `CCN(CC)CCc1nc(-c2ccccc2)no1`, the Potency result in test [1], in [2], in test [3], in test [6], in test [7] and in test [8] was “inactive” in each case. In addition, the Potency entry in [9], in test [10], in test [11], in [17], in test [18] and in test [12] was “inactive” in each case. Further, the Potency result in test [14] and in test [15] was “inactive” in each case. The outcome in [4] and in test [5] was inactive.
Regarding `Cc1ccc(S(=O)(=O)NC(=O)NN2CC3CCCC3C2)cc1` (centres undefined), the Potency result in test [1], in test [2], in test [3], in test [6], in [7] and in [8] was “inactive” throughout. In addition, the Potency result in test [9], in [10], in [11], in test [12], in test [13] and in [14] was “inactive” in each case. Further, the Potency result in [19], in [15] and in test [16] was “inactive” throughout. In addition, the outcome in test [4] and in test [5] was inactive.
As to `NCC[C@H](O)C(=O)N[C@@H]1C[C@H](N)[C@@H](O[C@H]2O[C@H](CN)[C@@H](O)[C@H](O)[C@H]2O)[C@H](O)[C@H]1O[C@H]1O[C@H](CO)[C@@H](O)[C@H](N)[C@H]1O`, the activity change, negative = cytotoxicity in test [1] was -17.6% [at 0.349 µM]; in test [8] it was 4.34% [at 0.249 µM]; in test [9], 1.45% [at 0.249 µM]; in test [10] it was -9.5% [at 0.249 µM]. The activity, positive = activation in test [2] is 1.57% [at 0.349 µM]. Also, the activity change in [3] is -0.191% [at 0.217 µM, stronger effect = higher value]. Further, the activation is 0.177% [at 0.29 µM] in test [4]; 0.401% [at 0.217 µM] in test [5]; 0.0378% [at 0.249 µM] in [6]; -0.443% [at 0.249 µM] in test [7]; 0.378% [at 0.249 µM] in [11]; -1.43% [at 0.349 µM] in test [12]. The activation in test [19] is 21.1% [at 0.349 µM]; in test [15] it was -17.8% [at 0.349 µM]. Also, the figures for the activity change, negative = inhibition in test [13], in [14] and in test [16] were -1.04% [at 0.349 µM], 4.47% [at 0.349 µM] and -0.368% [at 0.348 µM], respectively.
Consider `O=C(O)CCNC(=O)c1ccc(N=Nc2ccc(O)c(C(=O)O)c2)cc1`, for which the Potency result in test [1], in test [2], in [3], in test [6], in test [7] and in test [8] was “inactive” throughout. The Potency entry in [9], in test [10], in test [11], in test [12], in test [13] and in [14] was “inactive” each time. In addition, the Potency result in [15] and in test [16] was “inactive” throughout. Besides, the outcome in test [4] and in test [5] was inactive.
`COc1ccccc1OCC(O)COC(N)=O` (centres undefined): the Potency entry in [1], in test [2], in [3], in test [6], in [7] and in test [8] was “inactive” throughout. Also, the Potency entry in [9], in [10], in test [11], in [12], in test [13] and in test [14] was “inactive” in each case. Also, the Potency result in test [19], in [15] and in test [16] was “inactive” in each case. The outcome in test [4] and in test [5] was inactive.
For `C[C@H]1O[C@@H](n2cc(F)c(=O)[nH]c2=O)[C@H](O)[C@@H]1O`, the Potency result in test [1], in test [2], in test [3], in test [6], in test [7] and in test [8] was “inactive” in each case. Also, the Potency entry in [9], in [10], in [12], in test [13], in [14] and in test [19] was “inactive” in each case. The result in [4] and in [5] was inactive. For the same compound, the Potency in [11] was 15.8 µM (active).
